# Test results: article doi:10.1101/2025.02.07.636106
# Experiments:
# [1] = target: AP-1 complex subunit sigma-1A (UniProt P61966); test: cross-linking mass spectrometry
# [2] = target: AP-1 complex subunit mu-1 (UniProt Q9BXS5); test: co-fractionation; cross-linking mass spectrometry
# [3] = target: Elongation factor 1-alpha 1 (UniProt P68104); test: cross-linking mass spectrometry
# Histone deacetylase 2 = Histone deacetylase 2 (UniProt Q92769); test: cross-link between two proteins; cross-linking mass spectrometry
# Peregrin = Peregrin (UniProt P55201); test: as above
# Abl interactor 1 = Abl interactor 1 (UniProt Q8IZP0); test: co-fractionation; cross-linking mass spectrometry
# [4] = target: Dolichyl-diphosphooligosaccharide--protein glycosyltransferase subunit DAD1 (UniProt P61803); test: co-fractionation; cross-linking mass spectrometry
# [5] = target: 26S proteasome non-ATPase regulatory subunit 7 (UniProt P51665); test: cross-link between two proteins; cross-linking mass spectrometry
# [6] = target: 26S proteasome regulatory subunit 10B (UniProt P62333); test: as above
# [7] = target: Activity-dependent neuroprotector homeobox protein (UniProt Q9H2P0); test: as above
# [8] = target: B-cell receptor-associated protein 29 (UniProt Q9UHQ4); test: as above
# [9] = target: BTB/POZ domain-containing protein 7 (UniProt Q9P203); test: as above
# [10] = target: Cytochrome b-c1 complex subunit Rieske, mitochondrial (UniProt P47985); test: as above
# Elongin-A = Elongin-A (UniProt Q14241); test: as above
# [11] = target: Endoplasmic reticulum chaperone BiP (UniProt P11021); test: as above
# Histone H2B type 1-M = Histone H2B type 1-M (UniProt Q99879); test: as above
# Histone deacetylase 1 [12] = target: Histone deacetylase 1 (UniProt Q13547); test: as above
# [13] = target: Histone-lysine N-methyltransferase 2A (UniProt Q03164); test: as above
# [14] = target: Histone-lysine N-methyltransferase, H3 lysine-36 specific (UniProt Q96L73); test: as above
# [15] = target: Keratin, type I cytoskeletal 10 (UniProt P13645); test: as above
# [16] = target: KxDL motif-containing protein 1 (UniProt Q9BQD3); test: as above
# [17] = target: Lymphatic vessel endothelial hyaluronic acid receptor 1 (UniProt Q9Y5Y7); test: as above
# [18] = target: Melanoma inhibitory activity protein 2 (UniProt Q96PC5); test: as above
# Zinc finger protein DPF3 = Zinc finger protein DPF3 (UniProt Q92784); test: as above
# [19] = target: Metastasis-associated protein MTA3 (UniProt Q9BTC8); test: as above
# [20] = target: Methyl-CpG-binding domain protein 2 (UniProt Q9UBB5); test: as above
# Protein DOP1B = Protein DOP1B (UniProt Q9Y3R5); test: as above
# [21] = target: Transcriptional repressor p66-alpha (UniProt Q86YP4); test: as above
# [22] = target: Transcriptional repressor p66-beta (UniProt Q8WXI9); test: as above
# [23] = target: Tyrosine-protein phosphatase non-receptor type 14 (UniProt Q15678); test: as above
# Histone deacetylase 1 [24] = target: Histone deacetylase 1 (UniProt Q13547); test: cross-link between two proteins; affinity purification or IP with mass spectrometry; cross-linking mass spectrometry
# [25] = target: Paired amphipathic helix protein Sin3a (UniProt Q96ST3); test: cross-link between two proteins; cross-linking mass spectrometry
# [26] = target: Pre-mRNA-splicing factor CWC25 homolog (UniProt Q9NXE8); test: as above
# [27] = target: Guanine nucleotide-binding protein G(i) subunit alpha-3 (UniProt P08754); test: co-fractionation; co-fractionation; cross-linking mass spectrometry
# [28] = target: Heat shock-related 70 kDa protein 2 (UniProt P54652); test: as above
# Tubulin alpha-3E chain = Tubulin alpha-3E chain (UniProt Q6PEY2); test: as above
# AP-2 complex subunit mu = AP-2 complex subunit mu (UniProt Q96CW1); test: cross-link between two proteins; co-fractionation; cross-linking mass spectrometry
# [29] = target: Proteasome subunit alpha type-5 (UniProt P28066); test: as above
# [30] = target: Proteasome subunit beta type-4 (UniProt P28070); test: as above
# [31] = target: Proteasome subunit beta type-7 (UniProt Q99436); test: as above
# [32] = target: Dolichyl-diphosphooligosaccharide--protein glycosyltransferase 48 kDa subunit (UniProt P39656); test: cross-link between two proteins; affinity purification or IP with mass spectrometry; cross-linking mass spectrometry
# [33] = target: Splicing factor 3B subunit 2 (UniProt Q13435); test: cross-link between two proteins; cross-linking mass spectrometry
# [34] = target: Polyadenylate-binding protein 3 (UniProt Q9H361); test: as above
# [35] = target: U1 small nuclear ribonucleoprotein A (UniProt P09012); test: cross-linking mass spectrometry
# [36] = target: Vacuolar protein sorting-associated protein 16 homolog (UniProt Q9H269); test: cross-linking mass spectrometry
# [37] = target: Charged multivesicular body protein 4b (UniProt Q9H444); test: cross-linking mass spectrometry
# [38] = target: Methyl-CpG-binding domain protein 3 (UniProt O95983); test: cross-link between two proteins; cross-linking mass spectrometry
# [39] = target: Putative elongation factor 1-alpha-like 3 (UniProt Q5VTE0); test: as above
# [40] = target: Succinate dehydrogenase [ubiquinone] flavoprotein subunit, mitochondrial (UniProt P31040); test: as above
# [41] = target: V-type proton ATPase subunit D (UniProt Q9Y5K8); test: as above
substance,measurement,setting,value
"AP-1 complex subunit gamma-1, O43747",listed as a hit,[1],yes
same,listed as a hit,[2],yes
"Heat shock protein HSP 90-beta, P08238",listed as a hit,[3],yes
same,listed as a hit,Histone deacetylase 2,yes
same,listed as a hit,Peregrin,yes
"AP-1 complex subunit sigma-1A, P61966",listed as a hit,[2],yes
"Cytoplasmic FMR1-interacting protein 1, Q7L576",listed as a hit,Abl interactor 1,yes
"Dolichyl-diphosphooligosaccharide--protein glycosyltransferase subunit 2, P04844",listed as a hit,[4],yes
"Dolichyl-diphosphooligosaccharide--protein glycosyltransferase subunit 1, P04843",listed as a hit,[4],yes
"26S proteasome non-ATPase regulatory subunit 12, O00232",listed as a hit,[5],yes
"Proteasome subunit alpha type-3, P25788",listed as a hit,[6],yes
"ATP-dependent chromatin remodeler CHD4, Q14839",listed as a hit,[7],yes
"Leucine-rich repeat-containing protein 59, Q96AG4",listed as a hit,[8],yes
"Secretory carrier-associated membrane protein 3, O14828",listed as a hit,[9],yes
"Putative cytochrome b-c1 complex subunit Rieske-like protein 1, P0C7P4",listed as a hit,[10],yes
"ATP synthase peripheral stalk subunit OSCP, mitochondrial, P48047",listed as a hit,Elongin-A,yes
"DNA/RNA-binding protein KIN17, O60870",listed as a hit,[11],yes
"ADP/ATP translocase 3, P12236",listed as a hit,Histone H2B type 1-M,yes
"Collagen alpha-5(IV) chain, P29400",listed as a hit,Histone deacetylase 1 [12],yes
"Prohibitin 1, P35232",listed as a hit,[13],yes
"Protein-L-isoaspartate(D-aspartate) O-methyltransferase, P22061",listed as a hit,[14],yes
"Keratin, type II cytoskeletal 1, P04264",listed as a hit,[15],yes
"Biogenesis of lysosome-related organelles complex 1 subunit 1, P78537",listed as a hit,[16],yes
"B-cell receptor-associated protein 31, P51572",listed as a hit,[17],yes
"Syntaxin-7, O15400",listed as a hit,[18],yes
same,listed as a hit,Zinc finger protein DPF3,yes
"Metastasis-associated protein MTA1, Q13330",listed as a hit,[19],yes
same,listed as a hit,[20],yes
same,listed as a hit,Protein DOP1B,yes
same,listed as a hit,[21],yes
same,listed as a hit,[22],yes
same,listed as a hit,[23],yes
same,listed as a hit,Histone deacetylase 1 [24],yes
"Histone-binding protein RBBP7, Q16576",listed as a hit,[25],yes
"Transcriptional repressor p66-beta, Q8WXI9",listed as a hit,[26],yes
"Guanine nucleotide-binding protein G(i) subunit alpha-2, P04899",listed as a hit,[27],yes
"Heat shock 70 kDa protein 6, P17066",listed as a hit,[28],yes
"Tubulin beta-4B chain, P68371",listed as a hit,Tubulin alpha-3E chain,yes
"AP-2 complex subunit alpha-1, O95782",listed as a hit,AP-2 complex subunit mu,yes
"Proteasome subunit alpha type-7, O14818",listed as a hit,[29],yes
"Proteasome subunit beta type-1, P20618",listed as a hit,[30],yes
"Proteasome subunit beta type-3, P49720",listed as a hit,[31],yes
"Proteasome subunit alpha type-6, P60900",listed as a hit,[31],yes
"Calnexin, P27824",listed as a hit,[32],yes
"Paired amphipathic helix protein Sin3b, O75182",listed as a hit,Histone deacetylase 1 [24],yes
"Microtubule-associated protein 1B, P46821",listed as a hit,[33],yes
"Polyadenylate-binding protein 4, Q13310",listed as a hit,[34],yes
"U2 small nuclear ribonucleoprotein B'', P08579",listed as a hit,[35],yes
"Vacuolar protein sorting-associated protein 33A, Q96AX1",listed as a hit,[36],yes
"Programmed cell death 6-interacting protein, Q8WUM4",listed as a hit,[37],yes
"Metastasis-associated protein MTA2, O94776",listed as a hit,[20],yes
same,listed as a hit,[38],yes
"Elongation factor 1-beta, P24534",listed as a hit,[39],yes
"Homeobox protein Hox-B3, P14651",listed as a hit,[40],yes
"Frizzled-9, O00144",listed as a hit,[41],yes
